# Measured values published in PubChem BioAssay.
# Where “and” joins values, the source holds several entries; their conditions need not be identical. Identical values can stand only once. Calls of active or inactive are those of the source.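 Rule for the calls, unless noted: active = normalized viability below 100% at a tested concentration; inactive = the rest.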
# Columns and labels:
# [1] = Wnt pathway potentiators raising nuclear beta-catenin – imaging, WNT3A-conditioned medium, mouse C2C12, NPC library, primary screen (AID 1117326; in the data active = nuclear beta-catenin stimulation mostly above about 4.2%, no sharp cut-off; inactive = mostly below about 10%); conditions: stronger effect = higher value
# [2] = stimulators of insulin release from INS-1E, primary screen, cell-based, 5 mM glucose, NPC library (AID 1117329;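 active = compound raises insulin release from rat beta cells at 5 mM glucose, no numeric limit stated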); conditions: rat INS-1E insulin secretion, at 10 µM, stronger effect = higher value
# [3] = growth inhibition of GSK3B-pretreated HCT116 cells – cell-based, CellTiter-Glo, 0.2 to 20 µM (AID 1117336;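 active = compounds lowering colon cancer cell viability after pretreatment blocking the GSK3B kinase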); conditions: HCT116 viability after GSK3B inhibitor, at 20 µM, stronger effect = higher value
# [4] = inhibition of endothelial tube formation, primary screen, imaging, VEGF stimulated, CD31 staining, tube area, NPC library (AID 1117340;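 active = compound that reduces growth-factor-driven endothelial tube area in a mixed cell culture, no cutoff stated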); conditions: VEGF-stimulated ADSC/ECFC co-culture, at 10 µM, stronger effect = higher value
# [5] = GLP1 release stimulators, primary, NCI-H716, NPC library (AID 1117341;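 active = compound raises GLP1 secretion from the human gut endocrine cells, with no numeric limit stated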); conditions: NCI-H716 cells, at 10 µM, stronger effect = higher value
# [6] = HCT116 colon cancer cell growth inhibition, primary screen, CellTiter-Glo luminescence, NPC library (AID 1117342;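 active = compounds that lower survival of HCT116 colon cancer cells in the luminescence readout, no numeric limit stated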); conditions: at 20 µM (top of the series)
# [7] = reduced SW480 viability measured with CellTiter-Glo, NPC library, primary (AID 1117343;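 active = compounds that lower viability of the colon cancer cells in the luminescence readout, with no numeric limit stated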); conditions: CellTiter-Glo luminescence; at 20 µM (top of the series) unless noted
# [8] = NPC library primary testing for decreased DLD-1 cell viability via CellTiter-Glo (AID 1117346;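 active = compounds that lower survival of DLD-1 colon cancer cells in the luminescence readout, no cutoff given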); conditions: DLD-1 viability, CellTiter-Glo luminescence; at 20 µM (top of the series)
# [9] = EMT-state selective cytotoxicity in co-culture – imaging, PC-3E GFP, TEM4-18 mCherry, primary screen (AID 1345086;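 active = compounds killing one labelled cell type while sparing the other, by normalised counts and ratio limits, not self-fluorescent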;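 note: cells exposed to compound for 72 h before imaging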;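 for red/green cell ratio (normalised): normalised mesenchymal count divided by normalised epithelial count so high means epithelial killing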); conditions: PC-3E GFP / TEM4-18 mCherry co-culture, imaging cell counts, at 1 µM
# [10] = viability loss with induced miR-34 in A549 – imaging, A549 dox-inducible miR-34, nuclei and caspase counts, primary screen (AID 1347080;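 active = compounds whose cell count with miR-34 switched on is under 0.7 times the count with it off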); conditions: A549 miR-34 inducible, Hoechst nuclei count, 48 h
# [11] = MELAS cybrid and Rieske KO viability enhancers – cell-based, MELAS cybrids, Rieske KO mouse fibroblasts, CellTiter-Glo, primary screen (AID 1508586;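 active = mean z-score across replicates of 1.96 or higher in either the MELAS or the Rieske mutant cell line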;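 note: z relative to plate mean and SD of compound and empty wells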); conditions: low glucose
# [12] = drug combination growth inhibition, ovarian cancer – cell-based, oncology-focused library, rucaparib conditional, profiling panel (AID 1508598); conditions: patient-derived ovarian cancer cells, CellTiter-Glo viability, 144 h, stronger effect = lower value
# [13] = biological target: NAD(+) hydrolase SARM1 (Homo sapiens) (UniProt Q6SZW1); test: blocking NAD cleavage by SARM1 SAM-TIR – cell lysate, NAD-Glo luminescence (AID 1508614;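 active = compound whose remaining NAD level is above about 45 nM, limit read from the data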;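 note: higher remaining NAD means stronger inhibition of SARM1 NADase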); conditions: SAM-TIR HEK293T lysate NADase, at 1 µM, stronger effect = higher value
# [14] = growth inhibition, single agent or in combination, cell-based, chromothripsis tumors, cisplatin or BGB combos (AID 1671449; in the data active = inhibition above about 80%;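 note: cells exposed for 96 hours; 0% = vehicle DMSO and 100% = killing by high DMSO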); conditions: LFS_MB_P medulloblastoma cells
# [15] = growth inhibition, single agent and combos, cell-based, chromothripsis tumors, cisplatin or BGB combos (AID 1671450; in the data active = inhibition above about 80%;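 note: cells exposed to compound for four days; 0% = vehicle DMSO and 100% = cell killing by high DMSO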); conditions: HDN33 neuroblastoma cells, stronger effect = higher value
# [16] = growth inhibition, single agents and combos, ICB984, cell-based, cisplatin or BGB combos, synergistic combos for chromothripsis tumors (AID 1671451; call rule not given here;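 note: cells exposed for 96 hours before readout; 0% = vehicle DMSO and 100% = killing by high DMSO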); conditions: ICB984 medulloblastoma cells, drug combinations, stronger effect = higher value
# [17] = growth inhibition, single agents and combos, HTB85, cell-based, BGB or cisplatin IC20 combos, synergistic combos for chromothripsis tumors (AID 1671453; in the data active = inhibition above about 80%;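 note: cells exposed for 96 hours before readout; 0% = vehicle DMSO and 100% = high DMSO killing control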); conditions: HTB85 osteosarcoma cells, drug combinations, stronger effect = higher value
# [18] = growth inhibition, MDA-MB-436, cell-based, BGB or cisplatin combos, synergistic combos for chromothripsis tumors (AID 1671458; call rule not given here;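 note: cells exposed for 96 hours; 0% = vehicle DMSO and 100% = killing by high DMSO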); conditions: MDA-MB-436 breast carcinoma growth inhibition, drug combinations, stronger effect = higher value
# Sequence of NAD(+) hydrolase SARM1 (Homo sapiens) (Q6SZW1 whole entry, looked up): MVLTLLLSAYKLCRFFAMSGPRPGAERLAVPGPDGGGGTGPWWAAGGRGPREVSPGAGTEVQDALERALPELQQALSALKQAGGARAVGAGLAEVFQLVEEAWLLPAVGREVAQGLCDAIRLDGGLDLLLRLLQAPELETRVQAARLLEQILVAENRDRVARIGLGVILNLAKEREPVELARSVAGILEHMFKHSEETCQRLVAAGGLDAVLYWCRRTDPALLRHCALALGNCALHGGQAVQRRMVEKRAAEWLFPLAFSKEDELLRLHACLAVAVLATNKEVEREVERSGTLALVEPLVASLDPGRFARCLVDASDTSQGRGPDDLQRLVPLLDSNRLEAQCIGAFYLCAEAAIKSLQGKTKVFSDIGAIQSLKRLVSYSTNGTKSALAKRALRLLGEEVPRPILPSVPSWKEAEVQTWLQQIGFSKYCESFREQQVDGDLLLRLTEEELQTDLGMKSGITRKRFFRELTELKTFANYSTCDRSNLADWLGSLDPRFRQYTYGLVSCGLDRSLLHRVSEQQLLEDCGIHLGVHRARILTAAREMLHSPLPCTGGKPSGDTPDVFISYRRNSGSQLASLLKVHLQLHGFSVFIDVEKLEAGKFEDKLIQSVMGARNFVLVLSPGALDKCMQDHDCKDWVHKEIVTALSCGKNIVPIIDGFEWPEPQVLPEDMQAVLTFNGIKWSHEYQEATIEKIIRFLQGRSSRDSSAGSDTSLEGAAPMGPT
smiles,measurement,setting,value
O=C(CCCCCCC(=O)Nc1ccccc1)NO,nuclear beta-catenin stimulation,[1]; at 10 µM,7.6% (inactive)
same,nuclear beta-catenin stimulation,"[1]; stimulation, at 2 µM",7.1%
same,insulin secretion stimulation,[2],-1.2% (inactive)
same,viability decrease,[3],53.5% (active)
same,tube area decrease,[4],103% (active)
same,GLP1 secretion stimulation,[5],0.5% (inactive)
same,inhibition of viability,[6],108% (active)
same,viability decrease (inhibition),[7],110% (active)
same,viability decrease (inhibition),[8],58% (active)
same,red/green cell ratio (normalised),"[9]; actives lie on both sides, counts scaled to control wells, 1 = unselective",1.29 (inactive)
same,normalised cell number,[9]; measured here: epithelial PC-3E GFP cell survival,0.33
same,normalised cell number,[9]; measured here: mesenchymal TEM4-18 mCherry cell survival,0.42
same,fold change,"[10]; stronger effect = lower value, cell number ratio, induced over uninduced",1.09 (inactive) and 1.01 (inactive) and 0.979 (inactive)
same,fold change,[10]; measured here: relative caspase fold change +Dox/-Dox,0.756 and 1.04 and 1.07
same,cell count,"[10]; measured here: total cells with miR-34 induction, stronger effect = lower value",1690 and 5020 and 1390
same,cell count,[10]; measured here: total cells without miR-34 induction,1540 and 4980 and 1420
same,z-score,"[11]; MELAS cybrid survival, CellTiter-Glo 48 h, stronger effect = higher value",0.575 (inactive) and -2.2 (inactive)
same,z-score,"[11]; Rieske KO mouse fibroblast survival, CellTiter-Glo 72 h",0.979 and -1.4
same,viability,"[12]; at 0.000305 µM, OCI-C5x cells, with rucaparib 10 µM, 100% = cells with rucaparib alone",108% (inactive)
same,viability,"[12]; at 0.000305 µM, OCI-C5x cells, without rucaparib",108% (inactive)
same,viability,"[12]; at 0.000305 µM, OCI-P5x cells, with rucaparib 20 µM, 100% = cells with rucaparib alone",87.7% (active)
same,viability,"[12]; at 0.000305 µM, OCI-P5x cells, without rucaparib",91.8% (active)
same,viability,"[12]; at 0.00122 µM, OCI-C5x cells, with rucaparib 10 µM, 100% = cells with rucaparib alone",112% (inactive)
same,viability,"[12]; at 0.00122 µM, OCI-C5x cells, without rucaparib",106% (inactive)
same,viability,"[12]; at 0.00122 µM, OCI-P5x cells, with rucaparib 20 µM, 100% = cells with rucaparib alone",83% (active)
same,viability,"[12]; at 0.00122 µM, OCI-P5x cells, without rucaparib",97.1% (active)
same,viability,"[12]; at 0.00488 µM, OCI-C5x cells, with rucaparib 10 µM, 100% = cells with rucaparib alone",113% (inactive)
same,viability,"[12]; at 0.00488 µM, OCI-C5x cells, without rucaparib",110% (inactive)
same,viability,"[12]; at 0.00488 µM, OCI-P5x cells, with rucaparib 20 µM, 100% = cells with rucaparib alone",109% (inactive)
same,viability,"[12]; at 0.00488 µM, OCI-P5x cells, without rucaparib",96.9% (active)
same,viability,"[12]; at 0.0195 µM, OCI-C5x cells, with rucaparib 10 µM, 100% = cells with rucaparib alone",111% (inactive)
same,viability,"[12]; at 0.0195 µM, OCI-C5x cells, without rucaparib",114% (inactive)
same,viability,"[12]; at 0.0195 µM, OCI-P5x cells, with rucaparib 20 µM, 100% = cells with rucaparib alone",112% (inactive)
same,viability,"[12]; at 0.0195 µM, OCI-P5x cells, without rucaparib",93.3% (active)
same,viability,"[12]; at 0.0781 µM, OCI-C5x cells, with rucaparib 10 µM, 100% = cells with rucaparib alone",110% (inactive)
same,viability,"[12]; at 0.0781 µM, OCI-C5x cells, without rucaparib",108% (inactive)
same,viability,"[12]; at 0.0781 µM, OCI-P5x cells, with rucaparib 20 µM, 100% = cells with rucaparib alone",96.2% (active)
same,viability,"[12]; at 0.0781 µM, OCI-P5x cells, without rucaparib",83% (active)
same,viability,"[12]; at 0.313 µM, OCI-C5x cells, with rucaparib 10 µM, 100% = cells with rucaparib alone",57.7% (active)
same,viability,"[12]; at 0.313 µM, OCI-C5x cells, without rucaparib",57.4% (active)
same,viability,"[12]; at 0.313 µM, OCI-P5x cells, with rucaparib 20 µM, 100% = cells with rucaparib alone",61.2% (active)
same,viability,"[12]; at 0.313 µM, OCI-P5x cells, without rucaparib",46.1% (active)
same,viability,"[12]; at 1.25 µM, OCI-C5x cells, with rucaparib 10 µM, 100% = cells with rucaparib alone",73.9% (active)
same,viability,"[12]; at 1.25 µM, OCI-C5x cells, without rucaparib",52.8% (active)
same,viability,"[12]; at 1.25 µM, OCI-P5x cells, with rucaparib 20 µM, 100% = cells with rucaparib alone",65.9% (active)
same,viability,"[12]; at 1.25 µM, OCI-P5x cells, without rucaparib",55.9% (active)
same,viability,"[12]; at 5 µM, OCI-C5x cells, with rucaparib 10 µM, 100% = cells with rucaparib alone",8.43% (active)
same,viability,"[12]; at 5 µM, OCI-C5x cells, without rucaparib",7.74% (active)
same,viability,"[12]; at 5 µM, OCI-P5x cells, with rucaparib 20 µM, 100% = cells with rucaparib alone",8.03% (active)
same,viability,"[12]; at 5 µM, OCI-P5x cells, without rucaparib",14.8% (active)
same,remaining NAD,[13],10 nM (inactive)
same,inhibition,"[14]; at 0.5 µM, stronger effect = higher value",76.8% (inactive)
same,inhibition,"[14]; measured here: combination with BGB IC20, at 0.005 µM",-24%
same,inhibition,"[14]; measured here: combination with BGB IC40, at 0.005 µM",-25.1%
same,inhibition,"[14]; measured here: combination with BGB IC40, at 0.05 µM",-21.7%
same,inhibition,"[14]; measured here: combination with cisplatin, at 0.5 µM, stronger effect = higher value",48.5%
same,inhibition,"[14]; measured here: combination with cisplatin, at 5 µM, stronger effect = higher value",107%
same,inhibition,"[15]; BGB combo, at 5 µM",92.3%
same,inhibition,[15]; at 0.5 µM,20.4% (inactive)
same,inhibition,"[15]; cisplatin combo, at 5 µM",98%
same,inhibition,"[15]; measured here: with BGB IC20 combination, at 0.5 µM",5.45%
same,inhibition,"[15]; measured here: with cisplatin IC20 combination, at 0.5 µM",18.5%
same,inhibition,"[15]; single agent, at 5 µM",96.3%
same,inhibition,"[16]; BGB IC20 combo, at 0.005 µM",-9.97%
same,inhibition,"[16]; BGB IC40 combo, at 0.005 µM",-34%
same,inhibition,"[16]; BGB IC40 combo, at 0.05 µM",71.5%
same,inhibition,[16]; at 0.5 µM,-21.1% (inactive)
same,inhibition,"[16]; cisplatin combo, at 0.05 µM",70.7%
same,inhibition,"[16]; cisplatin combo, at 0.5 µM",-19.8%
same,inhibition,"[16]; cisplatin combo, at 5 µM",-86.6%
same,inhibition,"[16]; measured here: 5 uM single agent, at 5 µM",-52.1%
same,inhibition,[17]; at 0.5 µM,1.09% (inactive)
same,inhibition,"[17]; measured here: with BGB IC20, at 0.5 µM",-18.4%
same,inhibition,"[17]; measured here: with BGB IC20, at 5 µM",80.9%
same,inhibition,"[17]; measured here: with cisplatin IC20, at 0.5 µM",21.1%
same,inhibition,"[17]; measured here: with cisplatin IC20, at 5 µM",89.9%
same,inhibition,"[17]; single agent, at 5 µM",87.5%
same,inhibition,[18]; at 0.5 µM,-18.9% (inactive)
same,inhibition,"[18]; measured here: BGB combination, at 0.5 µM",-38.5%
same,inhibition,"[18]; measured here: BGB combination, at 5 µM",32%
same,inhibition,"[18]; measured here: cisplatin combination, at 0.5 µM",-20.9%
same,inhibition,"[18]; measured here: cisplatin combination, at 5 µM",36.6%
